Reference: PubChem BioAssay

experiment: S6 kinase pathway phospho-S6 level changes – cell-based, A549, cytoblot, luminescence, serum-stimulated, primary screen (AID 1158); conditions: 5 h, higher = more signal;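 note: serum-stimulated A549 lung adenocarcinoma cells; signal is phosphorylated S6 detected by cytoblot immunostaining with HRP secondary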

Question: With `CC1CC/C=C\[C@H]2OC34C=CCN(C(C)C)C(=O)[C@H]3N(C(C)CO)C(=O)[C@@H]4C2C(=O)O1` (stereo not given in full) as the molecule, how does the z-score read?
Answer: The z-score was 1.65.

Question: Which z-score does the source give for `[N-]=[N+]=NCc1ccccc1C[C@]1(C(=O)N2CCCCC2)COC(c2ccc(OCCCO)cc2)=N1` here?
Answer: Its z-score is -0.305.

Question: With `O=C1NC(=O)C2C1C=CC(C(O)c1ccc(F)cc1)N2Nc1ccc(Cl)cc1Cl` (stereo not given) as the molecule, how does the z-score read?
Answer: The z-score was 0.0765.

Question: Which z-score does the source give for `O=C(NCC(F)(F)F)[C@@H]1c2ccccc2C(=O)N(Cc2cc(C(F)(F)F)cc(C(F)(F)F)c2)[C@H]1c1ccc(CO)cc1` here?
Answer: Its z-score is 0.751.

Question: For `C=CCNC(=O)[C@H]1[C@@H]2C(=O)O[C@@H](c3ccccc3)[C@@H](c3ccccc3)N2[C@@H](c2ccc(O)cc2)[C@]12C(=O)N(C(=O)OCCOC)c1ccc(C#Cc3ccc(OC)cc3)cc12`, which z-score is on record?
Answer: The z-score was -0.376.

Question: Which z-score does the source give for `COCCOC(=O)N1C(=O)[C@@]2(c3cc(C#CCNC(N)=O)ccc31)[C@H](C(N)=O)[C@H]1C(=O)O[C@H](c3ccccc3)[C@H](c3ccccc3)N1[C@@H]2c1ccc(O)cc1` here?
Answer: The z-score was 0.189.

Question: With `CC(C)(C)OC(=O)CC[C@@]1(C(N)=O)N=C(c2ccc(OCCCO)cc2)O[C@@H]1c1ccccc1CN=[N+]=[N-]` as the molecule, how does the z-score read?
Answer: Its z-score is 0.0301.

Question: Which z-score does the source give for `COC(=O)[C@@]1(Cc2ccc(F)cc2)[C@H]2c3cc(C(=O)N(C)C)n(CCF)c3C[C@H]2CN1C(=O)c1ccccc1` here?
Answer: The z-score was 0.456.

Question: Which z-score does the source give for `COc1ccc(C(=O)Nc2cccc(CN3C(=O)[C@]4(O[C@H](CC(=O)N(CCO)Cc5ccccc5)[C@@H]([Si](C)(C)c5ccc(OC)cc5)[C@@H]4C)c4ccccc43)c2)cc1` here?
Answer: The z-score was 0.805.

Question: Which z-score does the source give for `[N-]=[N+]=NCc1ccccc1C[C@@]1(C(=O)NCCN2CCOCC2)N=C(c2ccc(OCCCO)cc2)O[C@@H]1c1ccccc1` here?
Answer: Its z-score is -0.28.

Question: Which z-score does the source give for `COC(=O)C1(CC(C)C)C=C2C(=C(C)C(=O)C2C)CN1` (stereo not given) here?
Answer: The z-score was -0.164.

Question: With `COC(=O)C(CC#Cc1ccc2c(c1)[C@]1(C(=O)N2)[C@H](c2ccc(OCCO)cc2)N2[C@H](c3ccccc3)[C@H](c3ccccc3)OC(=O)[C@H]2[C@@H]1C(N)=O)C(=O)OC` as the molecule, how does the z-score read?
Answer: The z-score was -0.359.

Question: Which z-score does the source give for `CCCN1C(=O)[C@@]2(c3ccc([N+](=O)[O-])cc3)CC(=O)N(C3CCCCC3)[C@@H]2c2ccc(CO)cc21` here?
Answer: Its z-score is -0.504.

Question: With `C=CCNC(=O)[C@H]1[C@@H]2C(=O)O[C@@H](c3ccccc3)[C@@H](c3ccccc3)N2[C@@H](c2ccc(OCCO)cc2)[C@]12C(=O)N(C(=O)OCCOC)c1ccc(C#CCC(C(=O)OC)C(=O)OC)cc12` as the molecule, how does the z-score read?
Answer: The z-score was -0.116.

Question: For `C=CCOC(=O)[C@H]1[C@@H]2C(=O)O[C@@H](c3ccccc3)[C@@H](c3ccccc3)N2[C@@H](c2ccc(OCCOC(=O)[C@H]3C[C@H]4C(=O)NCC(=O)N4[C@H]3c3ccc(O)cc3)cc2)[C@]12C(=O)Nc1ccccc12`, which z-score is on record?
Answer: Its z-score is -0.295.

Question: Which z-score does the source give for `COc1ccc(C(=O)Nc2ccc(CN3C(=O)[C@@]4(O[C@@H](CC(=O)N(CCO)Cc5ccccc5)[C@H]([Si](C)(C)c5ccc(OC)cc5)[C@H]4C)c4ccccc43)cc2)cc1` here?
Answer: Its z-score is 1.21.

Question: Which z-score does the source give for `CCOC(=O)C1=CCC(c2ccncc2)N(S(=O)(=O)c2ccc(C)cc2)C1` (stereo not given) here?
Answer: The z-score was -0.0707.

Question: For `O=C1O[C@H](c2ccccc2)[C@H](c2ccccc2)N2[C@H]1[C@@H](C(=O)O)[C@]1(C(=O)Nc3ccc(C#CC4(O)CCCCCC4)cc31)[C@H]2c1ccccc1OCCO`, which z-score is on record?
Answer: Its z-score is 0.364.

Question: With `O=C1O[C@H](c2ccccc2)[C@H](c2ccccc2)N2[C@H]1[C@@H](C(=O)O)[C@]1(C(=O)Nc3ccccc31)[C@H]2c1ccc(OCCO)cc1` as the molecule, how does the z-score read?
Answer: The z-score was -0.412.

Question: With `CCCCCCc1nc(-c2ccc(OC)nc2)c(C)c2c1[Si](C(C)C)(C(C)C)OC2` as the molecule, how does the z-score read?
Answer: Its z-score is 1.34.

Question: For `COC(=O)Cn1c(C(=O)N(C)C)cc2c1C[C@H]1CN(C(=O)c3ccccc3)[C@@](Cc3ccccc3)(C(=O)OC)[C@@H]21`, which z-score is on record?
Answer: The z-score was 0.17.

Question: Which z-score does the source give for `COc1ccc([Si](C)(C)[C@H]2[C@H](CC(=O)N3CCC[C@H]3CO)O[C@@]3(C(=O)N(C)c4ccccc43)[C@@H]2C)cc1` here?
Answer: Its z-score is -0.0454.

Question: With `C=CC[C@H](OC(=O)Nc1ccc(SC)cc1)c1ccc(O)c(F)c1` as the molecule, how does the z-score read?
Answer: Its z-score is 0.49.

Question: Which z-score does the source give for `Cc1ccc(S(=O)(=O)N2[C@@H](c3ccccc3)C(C(=O)O)=CC[C@H]2c2ccc(F)cc2)cc1` here?
Answer: Its z-score is -0.0796.

Question: With `COC(=O)C(CC#Cc1ccc2c(c1)[C@]1(C(=O)N2)[C@H](C(N)=O)[C@H]2C(=O)O[C@H](c3ccccc3)[C@H](c3ccccc3)N2[C@@H]1c1ccccc1OCCO)C(=O)OC` as the molecule, how does the z-score read?
Answer: Its z-score is -0.127.

Question: For `O=C1OC[C@@H](c2ccccc2)n2cc(/C=C/c3ccccc3)cc21`, which z-score is on record?
Answer: The z-score was 0.693.

Question: Which z-score does the source give for `CN1C(=O)C2C(C1=O)C1C=C(CCCO)C2C(C2CC2)N1C` (stereo not given) here?
Answer: The z-score was 1.82.

Question: For `COC(=O)[C@@]1(Cc2ccc(F)cc2)[C@H]2c3cc(C(=O)N(C)C)n(Cc4cccc5ccccc45)c3C[C@H]2CN1C(=O)c1ccccc1`, which z-score is on record?
Answer: Its z-score is -0.779.

Question: For `C[N+](C)(C)CCCC[C@@H]1NC(=O)[C@H]2C[C@@H](C(=O)O)[C@@H](c3ccc(O)cc3)N2C1=O`, which z-score is on record?
Answer: Its z-score is 1.2.

Question: For `C=CCN1C(=O)[C@]2(O[C@H](CCO)[C@@H]([Si](C)(C)c3ccc(OC)cc3)[C@@H]2C)c2cc(N3C(=O)c4ccccc4Oc4ccccc43)ccc21`, which z-score is on record?
Answer: Its z-score is 0.695.

Question: Which z-score does the source give for `COc1cc2c(cc1OC)CN(C(=O)[C@@H]1[C@H]3C(=O)O[C@H](c4ccccc4)[C@H](c4ccccc4)N3[C@H](c3ccc(O)cc3)[C@@]13C(=O)Nc1ccc(C#CC4=CCCCC4)cc13)CC2` here?
Answer: The z-score was 0.458.

Question: Which z-score does the source give for `COc1ccc([Si](C)(C)[C@@H]2[C@@H](CC(=O)N3CCC[C@H]3CO)O[C@]3(C(=O)N(Cc4cccc(N5C(=O)c6cccc7cccc5c67)c4)c4ccccc43)[C@H]2C)cc1` here?
Answer: Its z-score is 0.851.

Question: Which z-score does the source give for `O=C1O[C@@H](c2ccccc2)[C@@H](c2ccccc2)N2[C@@H](c3ccccc3OCCO)[C@]3(C(=O)Nc4ccc(C#CC5(O)CCCCCC5)cc43)[C@@H](C(=O)N3CCCCCCC3)[C@H]12` here?
Answer: Its z-score is 1.76.

Question: Which z-score does the source give for `COc1ccc(NN2C(C(O)c3ccccc3)C=CC3C(=O)N(C4CCCCC4)C(=O)C32)cc1` (stereo not given) here?
Answer: The z-score was -0.388.

Question: With `COC(=O)[C@@]1(Cc2ccc(F)cc2)[C@H]2c3cc(C(=O)N4CCCC4)n(C[C@H](O)CO)c3C[C@H]2CN1C(=O)c1ccccc1` as the molecule, how does the z-score read?
Answer: The z-score was -0.0929.
